Assay [1] deals with Rho-associated protein kinase 1 (Homo sapiens) (UniProt Q13464). As to conditions: at 1 µM.
Assay [2] concerns the target Rho-associated protein kinase 2 (Homo sapiens) (UniProt O75116). As to conditions: at 0.1 µM.
For assay [3] the target is unchanged. The settings on record: at 1 µM.
Assay [4] concerns the target Ribosomal protein S6 kinase alpha-1 (Homo sapiens) (UniProt Q15418). As to conditions: at 0.1 µM.
Assay [5] has the same target. As to conditions: at 1 µM.
In assay [6] the target is Ribosomal protein S6 kinase alpha-3 (Homo sapiens) (UniProt P51812). As to conditions: at 0.1 µM.
For assay [7] the target is unchanged. As to conditions: at 1 µM.
For assay [8], the target named is Ribosomal protein S6 kinase alpha-2 (Homo sapiens) (UniProt Q15349). The settings on record: at 0.1 µM.
Assay [9] has the same target. As to conditions: at 1 µM.
In assay [10] the target is Ribosomal protein S6 kinase alpha-6 (Homo sapiens) (UniProt Q9UK32). As to conditions: at 0.1 µM.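 Also: reported value is the mean inhibition of RSK4, from the GSK PKIS kinase inhibitor screen.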

By inhibition is commonly meant the change of the read-out against control, counted positive when it falls.

Chain of Ribosomal protein S6 kinase alpha-3 (Homo sapiens) (P51812 whole entry): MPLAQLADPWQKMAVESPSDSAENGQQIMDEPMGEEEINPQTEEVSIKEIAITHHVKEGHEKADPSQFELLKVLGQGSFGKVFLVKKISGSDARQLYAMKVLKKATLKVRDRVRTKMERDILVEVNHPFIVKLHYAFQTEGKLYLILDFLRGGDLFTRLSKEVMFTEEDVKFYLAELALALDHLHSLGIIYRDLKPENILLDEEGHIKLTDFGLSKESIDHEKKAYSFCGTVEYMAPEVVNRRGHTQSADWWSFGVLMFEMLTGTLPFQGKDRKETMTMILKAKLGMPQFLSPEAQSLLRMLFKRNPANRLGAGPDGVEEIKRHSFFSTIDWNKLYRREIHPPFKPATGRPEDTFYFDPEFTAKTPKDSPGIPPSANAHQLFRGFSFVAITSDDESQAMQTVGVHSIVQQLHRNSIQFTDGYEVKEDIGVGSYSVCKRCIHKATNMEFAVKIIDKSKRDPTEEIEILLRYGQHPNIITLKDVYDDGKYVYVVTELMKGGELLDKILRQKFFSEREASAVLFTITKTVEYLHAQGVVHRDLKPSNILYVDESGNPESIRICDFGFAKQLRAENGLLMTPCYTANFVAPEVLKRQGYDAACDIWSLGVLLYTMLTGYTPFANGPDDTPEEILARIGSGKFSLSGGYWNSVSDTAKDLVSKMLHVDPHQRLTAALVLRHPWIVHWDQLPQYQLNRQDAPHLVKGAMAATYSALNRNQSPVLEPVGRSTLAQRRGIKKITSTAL
Chain of Ribosomal protein S6 kinase alpha-6 (Homo sapiens) (Q9UK32 whole entry): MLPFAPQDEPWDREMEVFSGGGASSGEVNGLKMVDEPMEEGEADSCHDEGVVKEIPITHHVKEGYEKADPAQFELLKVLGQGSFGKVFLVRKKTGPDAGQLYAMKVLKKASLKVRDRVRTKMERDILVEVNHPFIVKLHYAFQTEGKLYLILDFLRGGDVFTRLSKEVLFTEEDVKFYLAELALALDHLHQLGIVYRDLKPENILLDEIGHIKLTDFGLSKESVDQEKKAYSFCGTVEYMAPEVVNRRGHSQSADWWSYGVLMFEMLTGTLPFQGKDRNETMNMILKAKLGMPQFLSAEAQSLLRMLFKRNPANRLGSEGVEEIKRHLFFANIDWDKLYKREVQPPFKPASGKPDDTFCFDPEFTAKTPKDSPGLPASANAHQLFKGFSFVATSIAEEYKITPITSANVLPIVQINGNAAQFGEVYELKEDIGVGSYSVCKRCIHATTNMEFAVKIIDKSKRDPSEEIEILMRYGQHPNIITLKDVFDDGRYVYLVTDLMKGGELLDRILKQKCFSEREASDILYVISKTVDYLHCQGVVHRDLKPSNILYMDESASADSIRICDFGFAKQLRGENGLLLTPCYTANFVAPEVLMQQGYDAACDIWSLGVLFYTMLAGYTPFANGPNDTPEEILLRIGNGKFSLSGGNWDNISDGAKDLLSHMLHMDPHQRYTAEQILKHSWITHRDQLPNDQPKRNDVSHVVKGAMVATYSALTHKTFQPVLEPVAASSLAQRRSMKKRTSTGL
Chain of Ribosomal protein S6 kinase alpha-2 (Homo sapiens) (Q15349 whole entry): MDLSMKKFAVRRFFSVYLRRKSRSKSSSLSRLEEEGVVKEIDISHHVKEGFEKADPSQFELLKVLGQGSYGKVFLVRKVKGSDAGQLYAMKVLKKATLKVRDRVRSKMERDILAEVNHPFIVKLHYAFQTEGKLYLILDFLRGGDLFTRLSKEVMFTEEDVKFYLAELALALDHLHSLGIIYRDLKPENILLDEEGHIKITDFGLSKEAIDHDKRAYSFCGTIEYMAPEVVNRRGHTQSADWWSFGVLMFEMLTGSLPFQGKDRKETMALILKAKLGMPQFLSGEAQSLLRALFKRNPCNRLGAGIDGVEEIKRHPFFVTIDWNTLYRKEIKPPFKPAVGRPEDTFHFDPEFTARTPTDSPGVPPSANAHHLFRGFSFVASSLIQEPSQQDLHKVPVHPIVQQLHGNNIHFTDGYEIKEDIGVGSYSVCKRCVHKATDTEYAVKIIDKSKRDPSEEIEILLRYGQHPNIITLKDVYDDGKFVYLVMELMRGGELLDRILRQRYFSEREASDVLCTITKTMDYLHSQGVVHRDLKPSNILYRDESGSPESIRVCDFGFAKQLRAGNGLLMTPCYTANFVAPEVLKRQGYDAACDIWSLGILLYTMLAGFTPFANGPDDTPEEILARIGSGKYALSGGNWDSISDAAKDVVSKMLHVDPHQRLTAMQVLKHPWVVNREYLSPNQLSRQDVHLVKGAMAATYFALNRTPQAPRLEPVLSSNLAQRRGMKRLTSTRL
Chain of Ribosomal protein S6 kinase alpha-1 (Homo sapiens) (Q15418 whole entry): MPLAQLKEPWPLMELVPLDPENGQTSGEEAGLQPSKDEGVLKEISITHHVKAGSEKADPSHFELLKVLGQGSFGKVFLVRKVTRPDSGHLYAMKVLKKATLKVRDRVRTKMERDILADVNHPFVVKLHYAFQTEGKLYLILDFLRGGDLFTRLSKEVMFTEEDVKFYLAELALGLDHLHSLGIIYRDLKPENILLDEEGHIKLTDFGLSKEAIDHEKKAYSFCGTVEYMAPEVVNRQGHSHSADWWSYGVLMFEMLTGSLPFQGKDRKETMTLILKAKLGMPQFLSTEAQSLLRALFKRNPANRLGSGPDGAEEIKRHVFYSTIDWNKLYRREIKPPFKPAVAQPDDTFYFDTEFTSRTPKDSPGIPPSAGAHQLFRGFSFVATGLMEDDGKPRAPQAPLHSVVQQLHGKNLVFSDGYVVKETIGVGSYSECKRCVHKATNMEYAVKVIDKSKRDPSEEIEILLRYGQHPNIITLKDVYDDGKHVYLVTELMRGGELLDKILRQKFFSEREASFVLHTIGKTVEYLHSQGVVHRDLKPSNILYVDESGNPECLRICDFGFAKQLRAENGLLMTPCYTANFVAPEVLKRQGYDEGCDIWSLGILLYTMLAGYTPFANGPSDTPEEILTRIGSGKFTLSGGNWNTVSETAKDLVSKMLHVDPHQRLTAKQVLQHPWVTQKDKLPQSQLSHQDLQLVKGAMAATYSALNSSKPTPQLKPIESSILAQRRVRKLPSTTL
Chain of Rho-associated protein kinase 1 (Homo sapiens) (Q13464 2-1354 limits assumed): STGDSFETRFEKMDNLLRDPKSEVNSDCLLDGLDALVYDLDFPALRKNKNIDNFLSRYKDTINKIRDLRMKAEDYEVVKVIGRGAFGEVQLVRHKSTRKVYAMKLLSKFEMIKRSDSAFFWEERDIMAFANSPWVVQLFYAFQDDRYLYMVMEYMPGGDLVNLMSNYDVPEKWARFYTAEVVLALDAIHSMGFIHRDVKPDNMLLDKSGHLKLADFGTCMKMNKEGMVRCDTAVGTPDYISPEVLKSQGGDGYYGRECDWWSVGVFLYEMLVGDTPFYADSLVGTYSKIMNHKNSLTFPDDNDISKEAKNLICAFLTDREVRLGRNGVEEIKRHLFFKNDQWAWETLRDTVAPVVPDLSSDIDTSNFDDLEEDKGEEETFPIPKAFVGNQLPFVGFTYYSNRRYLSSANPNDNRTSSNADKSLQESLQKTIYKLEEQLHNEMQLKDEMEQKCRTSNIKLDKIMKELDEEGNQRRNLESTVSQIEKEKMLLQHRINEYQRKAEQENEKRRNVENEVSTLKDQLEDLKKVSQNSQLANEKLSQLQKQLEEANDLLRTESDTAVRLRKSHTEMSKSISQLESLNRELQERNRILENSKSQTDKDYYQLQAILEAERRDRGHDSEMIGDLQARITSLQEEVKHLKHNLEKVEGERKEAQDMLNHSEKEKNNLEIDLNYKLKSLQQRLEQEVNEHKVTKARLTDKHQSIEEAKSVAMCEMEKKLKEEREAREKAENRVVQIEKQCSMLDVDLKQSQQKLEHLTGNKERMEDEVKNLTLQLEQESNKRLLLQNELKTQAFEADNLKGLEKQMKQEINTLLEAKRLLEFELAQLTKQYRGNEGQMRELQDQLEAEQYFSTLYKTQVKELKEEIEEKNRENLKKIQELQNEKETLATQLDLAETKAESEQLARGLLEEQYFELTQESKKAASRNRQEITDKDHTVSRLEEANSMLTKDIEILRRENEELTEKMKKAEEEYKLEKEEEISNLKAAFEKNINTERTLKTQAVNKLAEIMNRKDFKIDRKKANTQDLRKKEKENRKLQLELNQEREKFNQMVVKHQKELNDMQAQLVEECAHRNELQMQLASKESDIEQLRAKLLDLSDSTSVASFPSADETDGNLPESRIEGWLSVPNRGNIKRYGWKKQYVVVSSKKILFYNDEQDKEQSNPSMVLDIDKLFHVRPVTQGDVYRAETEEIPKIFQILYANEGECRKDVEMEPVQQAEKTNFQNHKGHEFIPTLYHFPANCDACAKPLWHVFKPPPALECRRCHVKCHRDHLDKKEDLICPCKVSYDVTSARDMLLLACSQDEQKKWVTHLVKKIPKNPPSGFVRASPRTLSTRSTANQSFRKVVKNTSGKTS

Consider `FC(F)(F)c1cccc(-c2nn3ncccc3c2-c2ccnc(Nc3ccc4c(c3)OCCO4)n2)c1`, for which the inhibition in assay [1] was 2.47%; in assay [2], 0%; in [3], 1.32%; in [4], 1.14%; in assay [5] it was 5.1%; in assay [6], -0.79%. In addition, the inhibition in assay [7] was -1.39%; in assay [8], 1.2%; in assay [9] it was 2.46%; in assay [10], 1.4%.
For the compound `CCn1c(-c2nonc2N)nc2c(C#CC(C)(C)O)nc(OC[C@H](N)c3ccccc3)cc21`, the inhibition was 24.7% in assay [1]; 9.12% in [2]; 51.3% in [3]; 3.36% in assay [4]; 12.8% in [5]; 1.74% in assay [6]. Moreover, the inhibition in assay [7] is 14.5%; in assay [8] it was 3.19%; in assay [9], 10.7%; in assay [10] it was 1.53%.
Take `COc1cc(N2CCN(C(C)C)CC2)ccc1Nc1nc(Nc2ccc(F)cc2C(N)=O)c2cc[nH]c2n1`: the inhibition in [1] worked out at 23.5%; in assay [2] it was 4.69%; in assay [3], 29.1%; in [4] it was 22%; in [5], 65.3%; in [6] it was 15%. Also, the inhibition was determined as 57% in [7], 8.2% in assay [8], 43.7% in [9] and 14.5% in assay [10].
Regarding `CCOc1ccc2c(-c3ccnc(Nc4cccc(C(F)(F)F)c4)n3)cnn2n1`, the inhibition in [1] was -1%; in assay [2], 1.46%; in [3], -0.05%; in assay [4], -0.89%; in [5] it was 0.51%; in assay [6], 1.29%. Moreover, the inhibition in assay [7] is 1.88%; in assay [8], 1.09%; in assay [9] it was 0.76%; in assay [10], -0.47%.
Take `CC(=O)NCc1cccc(C#Cc2cncnc2Nc2ccc(OCc3cccc(F)c3)c(Cl)c2)c1`: the inhibition in assay [1] was determined as 2.63%; in assay [2], 3.83%; in assay [3] it was 3.71%; in [4], 0.02%; in [5], 0.7%; in assay [6], 0.76%. The inhibition in assay [7] worked out at 1.97%; in assay [8], 1.51%; in [9] it was 1.36%; in assay [10], 0.19%.
Turning to `COc1ccc2c(-c3ccnc(Nc4cccc(OC(F)(F)F)c4)n3)cnn2n1`, the inhibition in assay [1] amounted to 2.92%; in [2] it was 3.74%; in [3], 8.15%; in assay [4], 2.26%; in assay [5], 3.67%; in assay [6], 1.3%. For the same compound, the inhibition in assay [7] is 1.1%; in assay [8] it was 1.43%; in [9], 2.43%; in [10], 1.53%.
`c1ccc(COc2ccc(Nc3ncnc4ccc(-c5ccco5)cc34)cc2)cc1`: the inhibition in assay [1] is -0.24%; in [2] it was 1.39%; in assay [3], 0.1%; in assay [4], -0.1%; in assay [5], 1.39%; in [6] it was 2.07%. The inhibition amounted to 2.71% in assay [7], 1.13% in [8], 0.34% in assay [9] and 0.12% in assay [10].
With `c1ccc(-c2nc3n(c2-c2ccc4c(c2)OCO4)CCC3)nc1`, the inhibition in [1] is 5.65%; in [2] it was 5.54%; in [3], 5.37%; in [4], 4.98%; in [5], 5.39%; in [6] it was 4.41%. For the same compound, the inhibition was determined as 5.78% in assay [7], 1.95% in [8], 1.35% in assay [9] and 1.28% in assay [10].
As to `Cc1cccc2c1NC(=O)/C2=N\Nc1ccc(S(N)(=O)=O)cc1`, the inhibition in assay [1] stood at 2.1%; in assay [2] it was 3.93%; in [3], 1.59%; in assay [4], 1.09%; in assay [5] it was 1.6%; in [6] it was 0.33%. For the same compound, the inhibition in [7] came out at 1.26%; in assay [8], 1.69%; in assay [9], 2.49%; in [10] it was 1.43%.
Take `NS(=O)(=O)c1ccc(N/N=C2\C(=O)Nc3ccc4ncccc4c32)cc1`: the inhibition in assay [1] stood at 38.4%; in assay [2] it was 15.9%; in assay [3], 60.3%; in [4], 6.2%; in [5], 30.6%; in assay [6] it was 7.41%. Further, the inhibition in assay [7] stood at 39.4%; in [8] it was 15.9%; in assay [9], 61.7%; in assay [10], 13%.
As for `CNC(=O)c1cncc(/C=C/c2ccccc2Cl)c1`, the inhibition in assay [1] came out at 1.5%; in assay [2] it was 3.13%; in assay [3] it was 6.36%; in assay [4] it was 0.85%; in assay [5] it was 2.91%; in assay [6] it was 1.15%. Moreover, the inhibition is 1.38% in assay [7], -0.36% in [8], -1.02% in assay [9] and 0.95% in assay [10].
With `[O-][S+]1CCN(Cc2ccc(-c3ccc4ncnc(Nc5ccc(OCc6cccc(F)c6)c(Cl)c5)c4c3)o2)CC1`, the inhibition is 4.37% in assay [1]; 2.9% in assay [2]; 5.33% in assay [3]; 2.31% in assay [4]; 3.99% in assay [5]; 0.59% in assay [6]. Moreover, the inhibition came to 0.78% in assay [7], 3.09% in assay [8], 3.37% in assay [9] and 1.65% in [10].
With `Cc1cccc(Nc2ncc(-c3ccccc3)o2)c1`, the inhibition in assay [1] came out at 4.38%; in assay [2], 2.08%; in assay [3], 3.95%; in assay [4] it was 2.35%; in assay [5], 2.99%; in [6], 0.91%. The inhibition came out at 3.43% in assay [7], 2.17% in [8], 2.67% in assay [9] and 1.32% in [10].
In the case of `c1cc(-c2cnn3nc(N4CCOCC4)ccc23)nc(NC2CC2)n1`, the inhibition in assay [1] was found to be 5.25%; in assay [2], 2.62%; in [3], 10.7%; in assay [4] it was 2.23%; in assay [5], 8.38%; in assay [6], 0.87%. The inhibition in assay [7] came to 6.33%; in assay [8], 1.86%; in assay [9], 5.06%; in assay [10], 0.29%.
Consider `COc1cc2c(cc1Nc1nc(Nc3ccsc3C(N)=O)c3cc[nH]c3n1)N(C(=O)CN(C)C)CCC2(C)C`, for which the inhibition in [1] is 66.5%; in assay [2], 29.2%; in [3] it was 72.1%; in [4] it was 23.2%; in [5] it was 66%; in assay [6], 17.2%. Moreover, the inhibition in assay [7] was determined as 50.7%; in assay [8], 8.55%; in assay [9] it was 34.4%; in assay [10] it was 11.5%.
In the case of `COc1ccc(CNC(=O)c2ccc(-c3cc(-c4nnc(C)o4)ccc3C)cc2)cc1`, the inhibition in assay [1] amounted to 2.35%; in assay [2], 4.11%; in assay [3], 9.48%; in assay [4] it was 3.72%; in assay [5] it was 8.08%; in [6], 2.12%. Besides, the inhibition in [7] came to 5.75%; in assay [8] it was 0.39%; in assay [9], 0.4%; in [10] it was 0.98%.
For the compound `Clc1ccc(-c2nn3ncccc3c2-c2ccnc(Nc3ccccc3)n2)cc1`, the inhibition in assay [1] came to 4.03%; in assay [2], 2.19%; in assay [3], 3.84%; in assay [4] it was 1.56%; in assay [5], 2.48%; in assay [6] it was 0.47%. For the same compound, the inhibition in [7] worked out at 1.89%; in assay [8], 0.49%; in [9] it was 1.37%; in assay [10], 0.64%.

Values taken from ChEMBL document CHEMBL1961873, “Compounds: GSK PKIS; Assays: Nanosyn kinase panel” (2012).
